In all, about 5,500 compounds went through this assay and about 2,000 (36%) were called active. About 18% were inconclusive and are not listed. No stated cut-off is given here; in the data, active means normalized growth mostly below about 0.91 (no sharp cut-off); inconclusive means no clear call, values can overlap the other calls; inactive means mostly above about 0.92. Some of the results follow.
Assay: chemical genetic growth profiling, strain panel (AID 1159580);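 further: tested at 20 µM; growth read once vehicle control cultures reached saturation at 30 °C; 1 = growth at the plate median or of vehicle wells; lower values mean less growth of the strain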
Settings: S. cerevisiae deletion strains, growth OD

Measured: normalized growth

COc1ccccc1N1CCN(CCN2C(=O)CC3(CCCC3)CC2=O)CC1
inactive: locus YER002W, strain NOP16, active compounds read low 0.998 | locus YMR263W, strain SAP30, active compounds read low 1 | locus YMR307W, strain GAS1, active compounds read low 0.989 | locus YNL128W, strain TEP1, active compounds read low 0.988 | locus YNL175C, strain NOP13, active compounds read low 0.991 | locus YNL197C, strain WHI3, active compounds read low 0.999 | locus YNL224C, strain SQS1, active compounds read low 1 | locus YOR083W, strain WHI5 (second series), active compounds read low 0.999 | locus YPL055C, strain LGE1, active compounds read low 1 | locus YPL241C, strain CIN2, active compounds read low 1.01
